# Measured values: the supplement of paper PMC7801607
# Columns and labels:
# [1] = test system: CHO; assay: % viability of CHO cells (MTT); higher = less toxic; settings: 48 h
# Outline: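 CHO cells were plated at 10^6 cells/well in 200 µL and allowed to attach overnight. Fresh medium with compound at 2 or 20 µM then replaced the old medium for 48 h. Percent viability, relative to untreated cells, came from a colorimetric tetrazolium (MTT) readout.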
# [2] = test system: HepG2-A16-CD81; assay: % inhibition of HepG2 viability (CellTiter-Glo); higher = more toxic; settings: 5 µM
# [3] = test system: Plasmodium falciparum NF54 stage IV/V gametocytes; assay: % inhibition of gametocyte viability (PrestoBlue); higher = more inhibition; settings: 48 h
# Outline: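 In a single run, percent inhibition of gametocyte viability was calculated relative to vehicle and kill controls. The wells held 100 µL of Stage IV/V NF54 gametocytes at 2% gametocytaemia and 5% haematocrit, with compound at 1 or 5 µM. Plates stood at 37 °C in hypoxic conditions for 48 h. After that, 10 µL PrestoBlue was added for 2 h, and 70 µL of supernatant was transferred for fluorescence reading at 612 nm.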
# [4] = test system: Plasmodium falciparum NF54 asexual blood stage; assay: % inhibition of asexual blood stage proliferation (pLDH); higher = more inhibition; settings: 72 h
# Outline: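 Percent inhibition of asexual proliferation, normalised to controls, was determined in a screen repeated on two separate occasions. Plasmodium falciparum NF54 ring-stage cultures (1% haematocrit, 2% parasitaemia) received compound at 2 or 20 µM and were incubated for 72 h at 37 °C under 4% CO2, 3% O2 and 93% N2. A colorimetric parasite lactate dehydrogenase readout at 620 nm gave survival.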
# [5] = test system: Plasmodium falciparum NF54 stage IV/V gametocytes; assay: % inhibition of gametocyte viability (ATP bioluminescence); higher = more inhibition; settings: 24 h
# Outline: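 Enriched stage IV/V NF54 gametocytes were exposed to compound at 1 or 5 µM for 24 h at 37 °C in 96-well plates. Percent inhibition of gametocyte viability was derived from a bioluminescent ATP readout, normalised to controls within a single run.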
# [6] = test system: Plasmodium falciparum NF54 stage IV/V gametocytes; assay: % inhibition of gametocyte viability (luciferase reporter); higher = more inhibition; settings: 48 h
# Outline: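 Percent inhibition was normalised to controls from a single run. Stage IV/V gametocytes of the NF54-Pfs16-GFP-Luc line, at 2% gametocytaemia and 2% haematocrit, were exposed to compound at 1 or 5 µM for 48 h at 37 °C under stationary, hypoxic conditions. Luminescence was then read from 30 µL lysate mixed with 30 µL Promega luciferin substrate on a GloMax-Multi+ reader with 10 s integration.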
# [7] = test system: Plasmodium berghei ANKA liver stage in HepG2-A16-CD81; assay: % inhibition of liver stage parasite viability (luciferase); higher = more inhibition; settings: 5 µM; 48 h
# Procedure: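 Single-concentration screen of the MMV Pandemic Response Box. P. falciparum NF54 asexual blood stages: pLDH assay, 72 h at 37 °C, 2 and 20 µM, n=2. Stage IV/V gametocytes (NF54): luciferase reporter (NF54-Pfs16-GFP-Luc, 48 h), ATP bioluminescence (24 h) and PrestoBlue (48 h) at 1 and 5 µM, n=1. P. berghei liver stage (luciferase in HepG2-A16-CD81, 48 h post infection) at 5 µM, n=4. All normalised to DMSO and kill controls as % inhibition.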
# 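Throughout, for % inhibition of HepG2 viability (CellTiter-Glo): HepG2-A16-CD81 hepatoma cells plated as in the liver-stage assay but without sporozoites, with DMSO wells as negative and 25 µM puromycin as positive control.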
SMILES,% viability of CHO cells ([1]; 2 µM) [%],% viability of CHO cells ([1]; 20 µM) [%],% inhibition of HepG2 viability [2] [%],% inhibition of gametocyte viability ([3]; 1 µM) [%],% inhibition of gametocyte viability ([3]; 5 µM) [%],% inhibition of asexual blood stage proliferation ([4]; 2 µM) [%],% inhibition of asexual blood stage proliferation ([4]; 20 µM) [%],% inhibition of gametocyte viability ([5]; 1 µM) [%],% inhibition of gametocyte viability ([5]; 5 µM) [%],% inhibition of gametocyte viability ([6]; 1 µM) [%],% inhibition of gametocyte viability ([6]; 5 µM) [%],% inhibition of liver stage parasite viability [7] [%]
O=C(NCc1ccc2c3c(cccc13)C(=O)N2)c1cccs1,135,156,1.86,< 0,< 0,6.3,16,< 0,< 0,< 0,16.9,17.9
COc1ccccc1NC(=O)c1ccccc1Sc1ccc([N+](=O)[O-])cc1,85.2,108,-1.52,17.1,14.1,-1.69,81,7.24,1.71,3.21,8.85,27
Nc1nnnn1CCOc1c2[nH]c3ccc(Cl)cc3c2cc2c1[nH]c1ccc(Cl)cc12,98.6,121,5.71,< 0,< 0,11.9,95.2,< 0,< 0,< 0,31.2,24.1
NCc1ccc(S(N)(=O)=O)cc1,83.8,129,6.22,7.26,15.6,24,96.5,< 0,< 0,< 0,< 0,19.8
C[C@H](NC(=O)C(=O)Nc1ccccc1C(C)(C)C)C(=O)N[C@@H](CC(=O)O)C(=O)COc1c(F)c(F)cc(F)c1F,113,63.6,0.382,< 0,< 0,31.7,46.9,< 0,< 0,1.5,2.48,5.8
CCCCCCCc1[nH]c2ccccc2c(=O)c1O,96.8,107,24.8,< 0,< 0,22.4,83.6,< 0,< 0,< 0,< 0,72.5
O=c1cc(NCCCN[C@@H]2CCOc3c(Br)cc(Br)cc32)[nH]c2ccsc12,275,54.3,21.6,17.8,12.4,42.9,78.3,< 0,< 0,< 0,11.8,74.7
CCCC(=O)OCCc1ccccc1,114,99.3,0.113,10.7,4.24,8.06,16.5,< 0,< 0,< 0,0.854,-8.54
Cc1nc(-c2ccc(C3N(C)c4ccc(F)cc4C(=O)N3c3ccccc3)s2)cs1 (centres undefined),97.8,95.9,12.5,< 0,-0.427,15.3,72.5,< 0,< 0,< 0,< 0,31.9
COc1ccc2cc3[n+](cc2c1OCCN(CCn1cncn1)Cc1ccc(F)cc1F)CCc1cc2c(cc1-3)OCO2,89.4,74.2,22.1,< 0,< 0,78.3,84.3,< 0,30.9,< 0,10.3,2.84
Cc1cc(CCCOc2c(C)cc(-c3noc(C(F)(F)F)n3)cc2C)on1,103,125,7.06,6.7,35.6,44.6,65.2,4.65,5.28,10.6,< 0,-23.2
O=C(NCc1ccccc1Cl)c1cnc2ccccc2n1,106,124,5.29,< 0,< 0,6.58,48.8,< 0,< 0,< 0,< 0,12.6
FC(F)(F)c1cc(C(F)(F)F)c2ccc3nc(-c4nnco4)cn3c2n1,93.3,124,8.21,17.1,21.3,19.6,26.8,< 0,< 0,1.44,18,17.6
Clc1cc2nc(C3CCNCC3)n(Cc3ccc(CNCCc4cnc[nH]4)cc3)c2cc1Cl,88.7,96.1,2.02,< 0,1.67,27.7,98,< 0,0.428,< 0,< 0,45.7
COc1cc(C)c2c(Oc3cccc(C(F)(F)F)c3)c(OC)cc(NC(C)CCCN)c2n1 (centres undefined),95.6,-0.735,3.86,47.9,71.7,56.5,92.1,< 0,70,< 0,79.6,38.2
Cc1ccc(Oc2ccccc2-c2csc(NC3=NCCCN3)n2)c(C)c1,104,112,13,< 0,< 0,11.5,88.7,< 0,< 0,< 0,< 0,57.6
C/C(=N\NC(=O)C1CC1c1ccccc1)c1ccc(NC(=O)c2ccco2)cc1 (centres undefined),101,69.1,-5.96,< 0,14.5,18.8,38.7,3.34,< 0,< 0,< 0,13.7
CC[C@@]1(O)C(=O)OCc2c1cc1n(c2=O)Cc2cc3c([N+](=O)[O-])cccc3nc2-1,128,99.3,65.7,< 0,< 0,10.9,66.6,5.04,< 0,< 0,< 0,62.8
COc1ccc(NC(=O)c2cc3ccccn3n2)cc1,112,57,-0.446,< 0,10.6,20.3,87.1,< 0,< 0,< 0,< 0,-110

SMILES,% viability of CHO cells ([1]; 2 µM) [%],% viability of CHO cells ([1]; 20 µM) [%],% inhibition of HepG2 viability [2] [%],% inhibition of gametocyte viability ([3]; 1 µM) [%],% inhibition of gametocyte viability ([3]; 5 µM) [%],% inhibition of asexual blood stage proliferation ([4]; 2 µM) [%],% inhibition of asexual blood stage proliferation ([4]; 20 µM) [%],% inhibition of gametocyte viability ([5]; 1 µM) [%],% inhibition of gametocyte viability ([5]; 5 µM) [%],% inhibition of gametocyte viability ([6]; 1 µM) [%],% inhibition of gametocyte viability ([6]; 5 µM) [%],% inhibition of liver stage parasite viability [7] [%]
CC(C)C(=O)N[C@H]1[C@H]([C@H](O)[C@H](O)CO)OC(C(=O)O)=C[C@@H]1N=[N+]=[N-],91.9,113,5.84,< 0,14.9,9.36,29.6,1.53,< 0,< 0,< 0,10.3
Cc1[nH]c2ccccc2c1CCNCc1ccc(/C=C/C(=O)NO)cc1,76.4,37.9,54.5,19.9,34.4,62.2,79.9,< 0,< 0,31.8,3.05,72.8
O=C(O)C[C@H]1CC[C@H](c2ccc(-c3ccc(Nc4ccc(C(F)(F)F)nc4)cn3)cc2)CC1,115,77.1,4.22,24.3,3.88,24.2,39.5,7.64,6.34,< 0,< 0,39.5
COc1ccc(CNC(=O)C(NS(=O)(=O)c2ccc3nc(C)sc3c2)C(C)C)cc1 (centres undefined),105,75.8,3.43,48.7,50.8,81.6,111,< 0,< 0,13.6,< 0,21.7
CCc1cc(O)c(Oc2ccc(C(N)=O)cc2F)cc1F,116,100,3.65,18.7,17.8,54.5,62.6,< 0,< 0,< 0,< 0,8.75
COc1ccc2sc3c(c2c1)NC(C)CNC3=O (centres undefined),97.2,115,33.6,< 0,< 0,38.3,40.7,< 0,< 0,0.316,< 0,-51.9
CCOC(=O)N[C@@H]1CC[C@@H]2[C@@H](C1)C[C@H]1C(=O)O[C@H](C)[C@H]1[C@H]2/C=C/c1ccc(-c2cccc(F)c2)cn1,72.3,62.2,7.92,15.9,-0.253,42.6,71.5,17.7,33,7.62,27.4,33.5
CC(C)(C)OC(=O)NCc1ccc(C(=O)N[C@H]2CCOC2=O)cc1,96.9,115,14.5,5.05,< 0,18.3,17.2,< 0,< 0,< 0,< 0,39.8
O=C(O)[C@H]1C2CCC(CC2)[C@@H]1Nc1nc(-c2c[nH]c3ncc(F)cc23)ncc1F,91.6,97.8,-9.1,< 0,< 0,11.9,55.2,0.663,2.93,< 0,< 0,34
CCc1cc(Nc2cc(=O)n(CCN3CCN(C(=O)c4ccccc4)CC3)c(=O)[nH]2)ccc1C,93.2,103,-1.38,< 0,23.7,-6.84,61.3,< 0,< 0,< 0,9.16,10.7
C[C@H]1COc2c(N3CCN(C)CC3)c(F)cc3c(=O)c(C(=O)O)cn1c23,92.1,104,-1.57,< 0,18,15.5,39.9,1.98,1.75,18.2,0.53,11.6
CC(C)c1cc2c(cc1S(=O)(=O)O)[C@@]1(C)CCC[C@@](C)(C(=O)O)[C@@H]1CC2,93.3,109,3.51,43.4,12.4,26,89,< 0,< 0,< 0,< 0,38.5
NC(=S)N/N=C/c1ncccc1N,111,48.6,-22.6,80.3,91.2,73.5,78.5,< 0,15.5,1.59,5.86,63.5
CCOCc1nc2c(N)nc3ccccc3c2n1CC(C)(C)O,84,69.2,8.2,8.02,14.8,58,77,< 0,< 0,2.74,5.55,18.3
COc1cc(Cc2cnc(N)nc2N)c2c(c1OC)OC(C1CC1)C=C2 (centres undefined),103,67.7,-4.44,36.3,6.68,13,34,1.06,< 0,35.9,1.69,56.5
Cc1cc(O)c2c(c1)C(=O)c1c(I)c(O)c(I)c(O)c1C2=O,81.3,64.1,4.29,< 0,< 0,30.5,64.9,< 0,< 0,< 0,6.19,-49.9
Cc1cc(CCOc2c(C)cc(-c3nnn(C)n3)cc2C)on1,100,105,-1.96,26.4,21.8,12.7,31,< 0,< 0,4.37,32.2,33.8
NC(=O)c1c(N)sc2c1CCCCC2,87,32,6.02,< 0,8.3,4.8,-4.48,< 0,< 0,0.638,1.6,-7.51
